Assay results published in the supplement of paper PMC8728848.
Many of the other results were omitted from the sample, so the strongest signals are more common in it than they were.

Tests used:
Test in all cases: glycan array binding signal (z-score within array); higher = stronger binding
Settings in all cases: glycan notation: IUPAC condensed, linker removed
[1] = target: Fuc(a1-2)Gal(b1-3)GalNAc(b1-3)Gal
Procedure, shortened: (§1)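 Glycan array data were curated from 3228 arrays in the Consortium for Functional Glycomics database and kept only where the protein sequence was available. Glycan names were converted to IUPAC-condensed notation, and columns mapping to the same glycan were averaged. The binding signal is a within-array Z-score, averaged across arrays of the same protein sequence at different concentrations or buffers and across linkers. Negative Z-scores can be read as non-binding.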

[2] = target: Fuc(a1-2)Gal(b1-3)GalNAc(b1-3)Gal(a1-4)Gal(b1-4)Glc
Procedure, shortened: as §1

[3] = target: Fuc(a1-2)Gal(b1-3)GlcNAc(b1-3)[Gal(b1-4)GlcNAc(b1-6)]Gal(b1-4)Glc
Procedure, shortened: as §1

[4] = target: Fuc(a1-2)Gal(b1-4)[Fuc(a1-3)]GlcNAc(b1-3)GalNAc
Procedure, shortened: as §1

[5] = target: Fuc(a1-2)[Gal(a1-3)]Gal(b1-4)GlcNAc(b1-2)Man(a1-3)[Fuc(a1-2)[Gal(a1-3)]Gal(b1-4)GlcNAc(b1-2)Man(a1-6)]Man(b1-4)GlcNAc(b1-4)[Fuc(a1-6)]GlcNAc
Procedure, shortened: as §1

[6] = target: Fuc(a1-2)[GalNAc(a1-3)]Gal(b1-4)[Fuc(a1-3)]GlcNAc
Procedure, shortened: as §1

[7] = target: Fuc(a1-3)[Gal(b1-4)]GlcNAc(b1-2)Man(a1-3)[Fuc(a1-3)[Gal(b1-4)]GlcNAc(b1-2)Man(a1-6)]Man(b1-4)GlcNAc(b1-4)[Fuc(a1-6)]GlcNAc
Procedure, shortened: as §1

[8] = target: Fuc(a1-3)[Gal(b1-4)]GlcNAc(b1-3)Gal(b1-3)[Fuc(a1-4)]GlcNAc
Procedure, shortened: as §1

[9] = target: Fuc(a1-3)[Gal(b1-4)]GlcNAc6S
Procedure, shortened: as §1

Gal(a1-2)Gal = target: Gal(a1-2)Gal
Procedure, shortened: as §1

Gal(a1-3)Gal(b1-3)GlcNAc = target: Gal(a1-3)Gal(b1-3)GlcNAc
Procedure, shortened: as §1

[10] = target: Gal(a1-3)Gal(b1-3)GlcNAc(b1-3)GalNAc
Procedure, shortened: as §1

[11] = target: Gal(a1-3)Gal(b1-4)GlcNAc(b1-6)GalNAc
Procedure, shortened: as §1

Gal(b1-2)Gal = target: Gal(b1-2)Gal
Procedure, shortened: as §1

[12] = target: Gal(b1-3)GalNAc(a1-3)[Fuc(a1-2)]Gal(b1-4)Glc
Procedure, shortened: as §1

[13] = target: Gal(b1-3)GalNAc(b1-3)Gal(a1-4)Gal(b1-4)Glc
Procedure, shortened: as §1

[14] = target: Gal(b1-3)GlcNAc(b1-6)[Gal(b1-3)]GalNAc
Procedure, shortened: as §1

[15] = target: Gal(b1-3)[Neu5Ac(a2-6)]GalNAc
Procedure, shortened: as §1

Gal(b1-4)GlcNAc(b1-2)Man = target: Gal(b1-4)GlcNAc(b1-2)Man
Procedure, shortened: as §1

[16] = target: Gal(b1-4)GlcNAc(b1-3)Gal(b1-4)GlcNAc(b1-2)Man(a1-3)[Gal(b1-4)GlcNAc(b1-3)Gal(b1-4)GlcNAc(b1-2)Man(a1-6)]Man(b1-4)GlcNAc(b1-4)GlcNAc
Procedure, shortened: as §1

[17] = target: Gal(b1-4)GlcNAc(b1-3)Gal(b1-4)GlcNAc(b1-3)Gal(b1-4)GlcNAc(b1-2)Man(a1-3)[Gal(b1-4)GlcNAc(b1-3)Gal(b1-4)GlcNAc(b1-3)Gal(b1-4)GlcNAc(b1-2)Man(a1-6)]Man(b1-4)GlcNAc(b1-4)GlcNAc
Procedure, shortened: as §1

[18] = target: Gal(b1-4)GlcNAc(b1-3)Gal(b1-4)GlcNAc(b1-3)Gal(b1-4)GlcNAc(b1-3)Gal(b1-4)GlcNAc(b1-3)Gal(b1-4)GlcNAc(b1-2)Man(a1-3)[Gal(b1-4)GlcNAc(b1-3)Gal(b1-4)GlcNAc(b1-3)Gal(b1-4)GlcNAc(b1-3)Gal(b1-4)GlcNAc(b1-3)Gal(b1-4)GlcNAc(b1-2)Man(a1-6)]Man(b1-4)GlcNAc(b1-4)[Fuc(a1-6)]GlcNAc
Procedure, shortened: as §1

[19] = target: Gal(b1-4)GlcNAc(b1-3)Gal(b1-4)GlcNAc(b1-3)[Gal(b1-4)GlcNAc(b1-3)Gal(b1-4)GlcNAc(b1-6)]GalNAc
Procedure, shortened: as §1

[20] = target: Gal(b1-4)GlcNAc(b1-3)Gal(b1-4)GlcNAc(b1-6)[Gal(b1-3)]GalNAc
Procedure, shortened: as §1

GalNAc(b1-4)GlcNAc = target: GalNAc(b1-4)GlcNAc
Procedure, shortened: as §1

GalNAc3S(b1-4)GlcNAc = target: GalNAc3S(b1-4)GlcNAc
Procedure, shortened: as §1

Glc(a1-4)Glc = target: Glc(a1-4)Glc
Procedure, shortened: as §1

GlcA(b1-6)Gal = target: GlcA(b1-6)Gal
Procedure, shortened: as §1

[21] = target: GlcNAc(a1-4)Gal(b1-3)GlcNAc
Procedure, shortened: as §1

[22] = target: GlcNAc(a1-4)Gal(b1-4)GalNAc
Procedure, shortened: as §1

[23] = target: GlcNAc(a1-6)Gal(b1-4)GlcNAc
Procedure, shortened: as §1

[24] = target: GlcNAc(b1-2)Man(a1-3)[GlcNAc(b1-2)Man(a1-6)]Man(b1-4)GlcNAc(b1-4)GlcNAc
Procedure, shortened: as §1

[25] = target: GlcNAc(b1-3)Gal(b1-4)GlcNAc(b1-3)Gal(b1-4)GlcNAc(b1-2)Man(a1-3)[GlcNAc(b1-3)Gal(b1-4)GlcNAc(b1-3)Gal(b1-4)GlcNAc(b1-2)Man(a1-6)]Man(b1-4)GlcNAc(b1-4)GlcNAc
Procedure, shortened: as §1

[26] = target: GlcNAc(b1-3)Gal(b1-4)GlcNAc(b1-6)[GlcNAc(b1-3)Gal(b1-3)]GalNAc
Procedure, shortened: as §1

[27] = target: GlcNAc(b1-3)Gal(b1-4)GlcNAc(b1-6)[GlcNAc(b1-3)]Gal(b1-4)GlcNAc
Procedure, shortened: as §1

GlcNAc(b1-3)Man = target: GlcNAc(b1-3)Man
Procedure, shortened: as §1

Kdn(a2-3)Gal(b1-3)GlcNAc = target: Kdn(a2-3)Gal(b1-3)GlcNAc
Procedure, shortened: as §1

[28] = target: Man(a1-3)[Man(a1-6)]Man(a1-6)[Man(a1-3)]Man
Procedure, shortened: as §1

[29] = target: Man(a1-3)[Man(a1-6)]Man(b1-4)GlcNAc(b1-4)GlcNAc
Procedure, shortened: as §1

Man(b1-4)GlcNAc = target: Man(b1-4)GlcNAc
Procedure, shortened: as §1

Neu5Ac(a2-3)Gal = target: Neu5Ac(a2-3)Gal
Procedure, shortened: as §1

[30] = target: Neu5Ac(a2-3)Gal(b1-3)GlcNAc6S
Procedure, shortened: as §1

[31] = target: Neu5Ac(a2-3)Gal(b1-4)GlcNAc(b1-2)Man
Procedure, shortened: as §1

[32] = target: Neu5Ac(a2-3)Gal(b1-4)GlcNAc(b1-3)Gal(b1-3)GlcNAc
Procedure, shortened: as §1

[33] = target: Neu5Ac(a2-3)Gal(b1-4)GlcNAc(b1-3)Gal(b1-4)GlcNAc(b1-2)Man(a1-3)[Neu5Ac(a2-3)Gal(b1-4)GlcNAc(b1-3)Gal(b1-4)GlcNAc(b1-2)Man(a1-6)]Man(b1-4)GlcNAc(b1-4)GlcNAc
Procedure, shortened: as §1

[34] = target: Neu5Ac(a2-3)Gal(b1-4)GlcNAc(b1-3)Gal(b1-4)GlcNAc(b1-3)Gal(b1-4)GlcNAc(b1-2)Man(a1-3)[Neu5Ac(a2-3)Gal(b1-4)GlcNAc(b1-3)Gal(b1-4)GlcNAc(b1-3)Gal(b1-4)GlcNAc(b1-2)Man(a1-6)]GalNAc
Procedure, shortened: as §1

Neu5Ac(a2-6)Gal(b1-4)Glc = target: Neu5Ac(a2-6)Gal(b1-4)Glc
Procedure, shortened: as §1

[35] = target: Neu5Ac(a2-6)Gal(b1-4)GlcNAc
Procedure, shortened: as §1

[36] = target: Neu5Ac(a2-6)Gal(b1-4)GlcNAc(b1-2)Man(a1-6)[Gal(b1-4)GlcNAc(b1-2)Man(a1-3)]Man(b1-4)GlcNAc(b1-4)GlcNAc
Procedure, shortened: as §1

[37] = target: Neu5Ac(a2-6)Gal(b1-4)GlcNAc(b1-3)Gal(b1-4)GlcNAc(b1-3)Gal(b1-4)GlcNAc(b1-2)Man(a1-3)[Neu5Ac(a2-6)Gal(b1-4)GlcNAc(b1-3)Gal(b1-4)GlcNAc(b1-3)Gal(b1-4)GlcNAc(b1-2)Man(a1-6)]GalNAc
Procedure, shortened: as §1

[38] = target: Neu5Gc(b2-6)Gal(b1-4)GlcNAc
Procedure, shortened: as §1

B1: Pbx1CASH domain (Cryptococcus neoformans) (protein)
chain: MDETKPLWGNPRADGISLACKDSIVERNVVYDATDGAIVLFGSAGSTVKNNHVYARTRVILGGINLVDYEPWDGDYTNVKVHHNHLYALGRYFKVGIVIGPASWSDDTESVVHSASVTDNEFSGGYWGYGIVVASAKNFEVLRNKVIWDGEQGVARFSGVPGS
glycan array binding signal (z-score) [1]: 1.37 | glycan array binding signal (z-score) [2]: 0.581 | glycan array binding signal (z-score) [3]: 0.324 | glycan array binding signal (z-score) [4]: 2.39 | glycan array binding signal (z-score) [5]: -0.277 | glycan array binding signal (z-score) [6]: -0.042 | glycan array binding signal (z-score) [7]: -0.469 | glycan array binding signal (z-score) [8]: 0.08 | glycan array binding signal (z-score) [9]: 0.01 | glycan array binding signal (z-score) (Gal(a1-2)Gal): -0.625 | glycan array binding signal (z-score) (Gal(a1-3)Gal(b1-3)GlcNAc): -0.681 | glycan array binding signal (z-score) [10]: -0.095 | glycan array binding signal (z-score) [11]: -0.006 | glycan array binding signal (z-score) (Gal(b1-2)Gal): -0.215 | glycan array binding signal (z-score) [12]: 0.601 | glycan array binding signal (z-score) [13]: 0.926 | glycan array binding signal (z-score) [14]: 1.3 | glycan array binding signal (z-score) [15]: -0.674 | glycan array binding signal (z-score) (Gal(b1-4)GlcNAc(b1-2)Man): 0.337 | glycan array binding signal (z-score) [16]: 5.46 | glycan array binding signal (z-score) [17]: 3.17 | glycan array binding signal (z-score) [18]: -0.419 | glycan array binding signal (z-score) [19]: 4.67 | glycan array binding signal (z-score) [20]: 2.73 | glycan array binding signal (z-score) (GalNAc(b1-4)GlcNAc): -0.736 | glycan array binding signal (z-score) (GalNAc3S(b1-4)GlcNAc): -0.852 | glycan array binding signal (z-score) (Glc(a1-4)Glc): -0.667 | glycan array binding signal (z-score) (GlcA(b1-6)Gal): -0.6 | glycan array binding signal (z-score) [21]: -0.187 | glycan array binding signal (z-score) [22]: 0.311 | glycan array binding signal (z-score) [23]: -0.894 | glycan array binding signal (z-score) [24]: 0.233 | glycan array binding signal (z-score) [25]: 4.67 | glycan array binding signal (z-score) [26]: 0.647 | glycan array binding signal (z-score) [27]: 1.15 | glycan array binding signal (z-score) (GlcNAc(b1-3)Man): 0.12 | glycan array binding signal (z-score) (Kdn(a2-3)Gal(b1-3)GlcNAc): -0.869 | glycan array binding signal (z-score) [28]: -0.5 | glycan array binding signal (z-score) [29]: 0.022 | glycan array binding signal (z-score) (Man(b1-4)GlcNAc): -0.348 | glycan array binding signal (z-score) (Neu5Ac(a2-3)Gal): -0.64 | glycan array binding signal (z-score) [30]: 0.698 | glycan array binding signal (z-score) [31]: 2.55 | glycan array binding signal (z-score) [32]: -0.104 | glycan array binding signal (z-score) [33]: 2.42 | glycan array binding signal (z-score) [34]: 3.29 | glycan array binding signal (z-score) (Neu5Ac(a2-6)Gal(b1-4)Glc): -0.412 | glycan array binding signal (z-score) [35]: -0.348 | glycan array binding signal (z-score) [36]: -0.843 | glycan array binding signal (z-score) [37]: 3.13 | glycan array binding signal (z-score) [38]: 2.35
